# Reference: PubChem BioAssay AID686971 (National Center for Advancing Translational Sciences (NCATS), 2013)
# Among all 360,000 compounds or so, about 7,500 (2.1%) were called active. Another 8% or so got no clear call; they are omitted. The entries come from a sample that favours actives as a whole. A number with no mark means an inactive call. Calls come from the whole dose curve; as a rule, active = well fitted cell-killing curve with a large enough effect; inconclusive = small, poorly fitted or top-dose-only effect, or effect the other way, or another doubt; inactive = no such curve, though single readings can be large or run the other way.
# Assay: qHTS for induction of synthetic lethality in tumor cells producing 2HG: qHTS for the HT-1080-IDH1KD cell line;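 for activity, negative = toxicity: 0% = DMSO wells and -100% = cell-free medium wells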
# Conditions: HT-1080 IDH1 knockdown viability, ATP luminescence, 48 h; series mostly up to 46.1 µM; activity, negative = toxicity: at the top concentration
# How it was run: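 Cytotoxicity counter-line: IDH1KD HT-1080, 48 h, CellTiter-Glo. Curves classed by r2, magnitude and activity.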
# Potency is the fitted concentration of half-maximal effect.
SMILES,"activity, negative = toxicity [%]",Potency
Cc1[nH]c2ccccc2c1C(=O)CN1CCCC(C)C1 (configuration not stated),-0.222,
CCCCN1CC(N2CCN(Cc3cccc(C)c3)CC2)CS1(=O)=O (configuration not stated),10.1,
COc1ccc(C(O)C(O)(C(=O)OC(C)C)c2ccc(C)cc2)cc1 (configuration not stated),-1.24,
Cc1cccc(OCC(=O)NCCNC(=O)c2cccnc2)c1,-4.95,
Cc1ccc(Cn2c(C)c(C(=O)NCc3ccccc3C(F)(F)F)sc2=O)cc1,5.39,
CC1(C(=O)NCc2ccc(F)c(F)c2)Cc2c(-c3ccc4c(c3)OCO4)ccnc2O1 (configuration not stated),,4.61 µM (active)
CCC(C)N(C(=O)CSc1nnnn1-c1ccccc1OC)C1CCS(=O)(=O)C1 (configuration not stated),,inactive
CC(=O)c1cccc(-c2cnc3c(NC=O)cc(-c4cccc(C(=O)N(C)C)c4)cn23)c1,-0.766,
Cc1ccc(N(Cc2cc3ccccc3[nH]c2=O)C(=O)c2cccs2)cc1,0.252,
O=C(OCc1cn([C@@H]2C[C@H](c3ccc(Cl)cc3)N(Cc3cccs3)C[C@H]2O)nn1)c1ccccc1,1.15,
COC(=O)C1=C(Nc2ccc(C)cc2)C=C(C)C(C(=O)OC)C1c1ccc(F)cc1 (configuration not stated),,11.2 µM (active)
Nc1nc2c(Br)ccc(Br)c2cc1C(=O)NCCc1ccccc1,-12.4,
CCC(=O)N1CCN(c2ccccc2NC(=O)COc2cccc(C)c2C)CC1,-0.305,
O=C(COC(=O)c1ccccc1O)NCc1ccco1,11.6,
COc1ccc(CCNCc2c(-c3ccccc3)n(C)c3ccccc23)cc1,,14.6 µM (active)
CCOC(=O)c1cc(NC(=O)c2cccnc2)ccn1,2.72,
CC(C)C[C@H]1CNC(=S)N1C[C@H]1CCCN1C[C@H](Cc1ccc(O)cc1)N1C[C@H](Cc2ccc(O)cc2)N(CC2CCCCC2)C1=S,,14.6 µM (active)
CCN(c1ccccc1)S(=O)(=O)c1ccc(C(=O)Nc2nccs2)cc1,10,
O=C(Cc1ccc(Br)cc1)NCCc1ccccc1,-2.12,
CC(C)(O)C#Cc1ccc(CN2CCC(CO)(CCc3ccccc3)CC2)cc1,-15,
Cc1cc(C(=O)N/N=C/c2cc([N+](=O)[O-])cc(C)c2O)n[nH]1,,16.4 µM (active)
CCc1noc(C)c1C(=O)OCC(=O)c1ccc(NC(=O)CC(C)C)cc1,-12,
Cc1ccccc1-c1ccc2c(c1)O[C@@H](CN(C)Cc1ccc(C(=O)O)cc1)[C@@H](C)CN([C@H](C)CO)S2(=O)=O,-7.84,
CS(=O)(=O)N(CC(O)Cn1c2ccccc2c2ccccc21)c1cccc2ccccc12 (configuration not stated),,20.6 µM (active)
COc1ccc(-c2nnc(SC(=O)N3c4ccccc4Sc4ccccc43)o2)cc1,,11.2 µM (active)

SMILES,"activity, negative = toxicity [%]",Potency
COc1cccc(-c2cc3nc(NCc4ccccc4OC)n(C)c(=O)c3s2)c1,-4.35,
CC(=O)NC1=NN(C(C)=O)C(C)(c2ccc(C)cc2)S1 (configuration not stated),-0.299,
Cc1ccc(C(=O)Nc2c(-c3ccccc3)[nH][nH]c2=O)cc1,3.08,
CC1(Cc2ccccc2C#N)C(=O)Nc2ccc(-c3ccc4[nH]ccc4c3)cc21 (configuration not stated),,1.64 µM (active)
O=C(NCc1ccc(F)cc1)c1cc(C2CCCCN2C(=O)C2CCCCC2)on1 (configuration not stated),-11.2,
CN(C)S(=O)(=O)Oc1ccccc1C(=O)Nc1ccccc1Cl,11,
C[C@@H]1CN([C@@H](C)CO)C(=O)c2cc(Br)cnc2O[C@@H]1CN(C)C(=O)C1CCCCC1,19.4,
COc1cccc(CNC(=O)[C@@H]2CCCN2C(=O)[C@@H]2CCCN2C(=O)c2ccccc2)c1,9.12,
COc1cccc(OC)c1C(=O)N1CCN(Cc2ccccc2F)CC1,1.13,
CCOc1ccc(C(CC(=O)O)NC(=O)Cc2ccccc2)cc1OC (configuration not stated),1.52,
COc1ccc2c(c1)c(=Cc1ccc(N(C)C)cc1)c1cc(-c3ccccc3)[n+](C)n12,,5.17 µM (active)
CC1=C(C(=O)N2CCOCC2)CC(CC(=O)NCCN2CCOCC2)C(=O)N1CCC1=CCCCC1 (configuration not stated),7.72,
COc1ccc(OCCC(=O)c2ccc(OC)cc2)cc1,,20.6 µM (active)
Cc1ccc(Cc2cnc(N)s2)o1,-24.2,
COc1ccc2c(c1)CCCO[C@]21O[C@H](CCO)C[C@H](O)[C@H]1O,13,
O=C(COc1ccc(S(=O)(=O)Nc2cccc(C(F)(F)F)c2)cc1)N1CCOCC1,-12.4,
COc1ccc(/C=C/C(=O)N2CCCC2)cc1OC,-6.68,
O=C(NOCc1ccccc1)c1cccc([N+](=O)[O-])c1,16.1,
CCCCN(C=O)c1c(CC)nc2c(OCc3ccccc3C(=O)OC)cccn12,-11.3,
CCN(CC)C(=O)C1CCCN(Cc2cccc(Cl)c2)C1 (configuration not stated),12.2,
COc1ccc(S(=O)(=O)N2CCC(C(=O)NCCC(=O)Nc3ccccc3OC)CC2)cc1,1.9,
CCCOc1ccc(F)cc1-c1cc(C(=O)NCc2ccc(F)cc2)[nH]n1,-15.1,
CNc1cnc(-c2cc(OC)c(OC)c(OC)c2)cn1,17.9,
COC(=O)[C@]12CCCCC=C1N(Cc1cccc3ccccc13)C(=O)[C@H](CC(=O)N1CCOCC1)C2,-1.79,
CC1(C)CC(=O)C=C(c2ccc(COC(=O)c3cc(F)cc(F)c3)cc2)C1=O,-10,

SMILES,"activity, negative = toxicity [%]",Potency
COc1cc(/C=N/NC(=O)Nc2ccccc2)ccc1OCCOc1ccccc1C,,7.08 µM (active)
O=C(N/N=C/c1cccc(O)c1)c1cc2c(ccc3ccccc32)o1,-9.35,
COc1ccc(-c2ccc(C(=O)NCCN3CCOCC3)c3occc23)c(C)c1,,18.4 µM (active)
Cn1c(NC(=O)c2ccccc2)nc2ccccc21,-20,
CC(C)OC(=O)CC(=O)CC(O)c1cccc([N+](=O)[O-])c1 (configuration not stated),-12.4,
COc1ccc(CC(=O)NC2CCSc3ccccc32)cc1OC (configuration not stated),-1.88,
CN(C)CCCN(C(=O)c1ccc(S(=O)(=O)N2CCCCCC2)cc1)c1nc2ccc(Br)cc2s1,,16.4 µM (active)
O=C(NCc1ccc(F)cc1)c1cc(C2CCCCN2C(=O)c2ccccn2)on1 (configuration not stated),23.9,
COc1cc(/C=C2\Oc3ccc(C#Cc4ccc(O)cc4)cc3C2=O)cc(OC)c1,-24.1,
CCN(CC)C(=O)C1=C(C)N(Cc2ccccc2)C(=O)C(CC(=O)NC(c2ccccc2)c2ccccc2)C1 (configuration not stated),-2.22,
O=[N+]([O-])c1ccccc1/C=C/CN1CCC(O)CC1,-1.05,
CCc1ccc([C@@H]2CC(=O)[C@@H]3CN(S(=O)(=O)c4ccc(C)cc4)[C@H](c4ccc(Cl)cc4)C[C@@H]3N2S(=O)(=O)c2ccc(C)cc2)cc1,23.1,
CC1=C(C(=O)N2CCOCC2)CC(CC(=O)NCC2CCCCC2)C(=O)N1Cc1ccc(F)cc1 (configuration not stated),-8.15,
CCOC(=O)C1CCN(C(=O)Nc2ccc(C)c(Cl)c2)CC1,-4.51,
CC(C)n1cnc2c(Nc3cccc(Cl)c3)nc(N(CCO)CCCO)nc21,,14.6 µM (active)
Cc1nc(N2CCOCC2)sc1C(=O)NN,-18.6,
COC(=O)Nc1nc2ccc(Sc3ccccc3)cc2[nH]1,,0.82 µM (active)
Oc1ccc(N=Nc2nccs2)c(O)c1,,4.11 µM (active)
O=C(COC(=O)CCc1c[nH]c(=O)[nH]1)Nc1ccccc1Cl,-0.0015,
O=C(Nc1ccc(Cl)cc1)N1CCc2[nH]c3ccccc3c2C1,-25.8,
O=C(CN1CCCCCC1)N1c2ccccc2Sc2ccc(C(F)(F)F)cc21,,11.2 µM (active)
C=CCn1c2c(c3ccccc31)CCC2,9.84,
CC(C)CCNC(=O)c1[nH]c(C(F)(F)F)nc1-c1ccccc1,7.3,
Cc1ccccc1NC(=O)Cc1nc(COC(=O)c2ccc(C(F)(F)F)cc2)cs1,3.99,
CCc1nc(C)cn1S(=O)(=O)c1cc(OC)c(C)cc1C,-17.7,

SMILES,"activity, negative = toxicity [%]",Potency
O=C(/C=C/c1cn(-c2ccccc2)nc1-c1ccc2c(c1)OCCO2)NCCCN1CCOCC1,,20.6 µM (active)
COC(=O)C[C@H]1C[C@@H]2c3cc(NC(=O)Nc4ccccc4)ccc3O[C@@H]2[C@@H](CO)O1,4.69,
CN(C)C(CNC(=O)c1cc(Br)c(Br)s1)c1ccco1 (configuration not stated),-0.0129,
Nc1nc(CSc2nnnn2-c2ccccc2)nc(Nc2ccccc2)n1,-11,
COc1ccc(-n2nnnc2-c2nc3ccccc3s2)cc1,-23.9,
COc1cc(C(O)c2nc(-c3cccc(C(=O)O)c3)cs2)ccc1F (configuration not stated),12.4,
C=CCOc1ccccc1CNn1c(C)n[nH]c1=S,0.246,
Cc1ccc(C)c(NC(=S)NNC(=S)Nc2ccc(C(C)C)cc2)c1,,23.1 µM (active)
COc1ccc(OC)c(CN2C(=O)CCC2(C)c2nnnn2Cc2ccccc2)c1 (configuration not stated),9.52,
Cc1ccsc1C(=O)OCC(=O)c1cc(C)n(CC2CCCO2)c1C (configuration not stated),1.21,
CC(C)(O)C(=O)NN(C(=O)c1ccccc1)c1cccc(Br)c1,11.4,
O=C(Nc1ccc(Br)cn1)c1ccc([N+](=O)[O-])cc1Cl,-0.286,
COc1cc(CNc2ncnc3c2ncn3[C@H]2CN(Cc3cccs3)C[C@@H](CO)O2)cc(OC)c1OC,-13.4,
CC1(C(=O)NS(=O)(=O)c2ccccc2)CCN1C(=O)Cc1ccc(-c2ccccc2)cc1 (configuration not stated),13,
CCCOc1ccccc1C1CC(=O)Nc2cc3c(cc21)OCO3 (configuration not stated),,1.84 µM (active)
COc1ccccc1N1CCN(C(=O)c2c(-c3c(Cl)cccc3Cl)noc2C)CC1,-2.34,
Cc1noc(C)c1S(=O)(=O)N(C)C[C@H]1OCCCC[C@@H](C)Oc2ccc(NC(=O)CCCN(C)C)cc2C(=O)N([C@H](C)CO)C[C@@H]1C,9.14,
COc1ccc(-c2cc3c(c4c2ccn4C)C2CCC3C2)cn1 (configuration not stated),-0.197,
Cn1c(=O)n(Cc2ccco2)c(=N)c2c3c(sc21)CCCC3,-10,
CC(C)C[C@H](NC(=O)Nc1cccc(C(F)(F)F)c1)C(=O)O,7.1,
COc1ccc(OC)c(S(=O)(=O)n2c([N+](=O)[O-])cnc2C)c1,7.69,
CN(C)CCN1CCN(c2cc(-c3cccc(Cl)c3)nc3ccnn23)CC1,-16.7,
